# According to PubChem BioAssay (Tox21):
# Unmarked numbers belong to inactive results. Records with an inconclusive call do not appear. A call without a number means that no potency is given here. Activity calls are given as the source filed them. Unless noted, calls follow the shape of the full dose curve.
# Assays:
# [1] = qHTS assay to identify small molecule antagonists of the sonic hedgehog signaling (Shh) pathway (AID 1259369); also: nearly all actives have a fitted effect of over 45% in size; also: potency is read from the fitted curve at half-maximal effect
# In short: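 NIH/3T3-derived Gli1-Luc reporter cells plated 4 h, dosed with compound, then stimulated with conditioned medium for 24 h at 37 C. Firefly luciferase luminescence read after 30 min with detection reagent at room temperature.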
# [2] = target: Estrogen receptor beta (Homo sapiens) (UniProt Q92731); experiment: qHTS assay to identify small molecule agonists of the estrogen receptor beta (ER-beta) signaling pathway (AID 1259377; active = well fitted activation curve with a large enough effect in the signal ratio in the repeat runs, not every such curve was filed as active; the % refers to the signal ratio; also: potency is read from the fitted curve at half-maximal effect)
# In short: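 Agonist mode cell assay in GripTite HEK293T cells expressing an ER-beta fusion that drives beta-lactamase from an Upstream Activator Sequence; 16 hr compound exposure at 37C, then 2 h LiveBLAzer B/G FRET substrate at room temperature, fluorescence read-out.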
# [3] = target: Estrogen receptor beta (Homo sapiens) (UniProt Q92731); experiment: qHTS assay to identify small molecule antagonists of the estrogen receptor beta (ER-beta) signaling pathway (AID 1259378; active = well fitted inhibition curve with a large enough effect in the signal ratio in the repeat runs, not every such curve was filed as active; the % refers to the signal ratio; also: potency is read from the fitted curve at half-maximal effect)
# In short: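 ER-beta-UAS-bla HEK293T cells in 2% charcoal-stripped FBS medium treated with compound plus 1nM final 17-beta-estradiol for 16 hr at 37C. Beta-lactamase reporter read by FRET substrate fluorescence after 2 hours at room temperature.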
# [4] = qHTS assay to identify small molecule agonists of the androgen receptor (AR) signaling pathway in the presence of an antagonist - cell viability counter screen (AID 1259379; active = well fitted curve in the direction sought with a large enough effect in the repeat runs; an effect the other way counts as inactive or inconclusive;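 also: MDA-kb2 human breast cancer cells carrying an MMTV luciferase reporter; series mostly up to about 92 µM; nearly all actives have a fitted effect of over 25% in size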)
# In short: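 MDA-kb2 cells (MMTV-luciferase, AR/GR), 3,000/well, 5 h attachment, then 3.0 µM nilutamide (final) and compounds at 15 concentrations. Viability by CellTiter-Fluor fluorescence after 16 h at 37 °C, 0% CO2, in the reporter wells.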
# [5] = qHTS assay to identify small molecule antagonists of the estrogen receptor beta (ER-beta) signaling pathway - cell viability counter screen (AID 1259382; active = well fitted curve in the direction sought with a large enough effect in the repeat runs; an effect the other way counts as inactive or inconclusive; also: series mostly up to about 92 µM; nearly all actives have a fitted effect of over 55% in size)
# In short: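 ER-beta-UAS-bla HEK293T cells in 2% charcoal-stripped FBS medium, treated with compound plus 1 nM 17-beta-estradiol for 16 h at 37C. Viability read by CellTiter-Glo luminescence after 30 min at room temperature in the same wells.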
# [6] = target: Estrogen receptor (Homo sapiens) (UniProt P03372); experiment: qHTS assay to identify small molecule agonists of the estrogen receptor alpha (ER-alpha) signaling pathway in the presence of an antagonist (AID 1259383); also: nearly all actives have a fitted effect of over 15% in size; also: potency is read from the fitted curve at half-maximal effect; as to activation: top concentration of the series differs between compounds
# In short: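 VM7Luc4E2 cells express endogenous full-length ER-alpha with an ERE-luciferase reporter and were hormone-deprived for 5 days. Compounds at 15 concentrations were added with 10.0nM ICI-182,780 for 22hr at 37C. Luminescence was read with ONE-Glo.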
# [7] = qHTS assay to identify small molecule agonists of the estrogen receptor beta (ER-beta) signaling pathway - cell viability counter screen (AID 1259380; active = well fitted curve in the direction sought with a large enough effect in the repeat runs; an effect the other way counts as inactive or inconclusive; also: nearly all actives have a fitted effect of over 30% in size)
# In short: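 ER-beta-UAS-bla HEK293T cells in medium with 2% charcoal-stripped FBS, pre-incubated 6 hr, then treated 16 hr at 37C. Cytotoxicity read in the same wells by CellTiter-Glo luminescence after 30 min at room temperature.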
# [8] = qHTS assay to identify small molecule agonists or antagonists of the thyroid stimulating hormone receptor (TSHR) signaling pathway - wild type cell line counter screen (AID 1259384)
# In short: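 Wild-type Hek293 cells, 800/well, 18 h at 37C, then compound with Ro20-1724 for 30 min RT. cAMP by HTRF (cAMP-d2/anti-cAMP cryptate), 1 h RT, fluorescence read. 15 concentrations, triplicates.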
# [9] = target: Thyrotropin receptor (Homo sapiens) (UniProt P16473); experiment: qHTS assay to identify small molecule antagonists of the thyroid stimulating hormone receptor (TSHR) signaling pathway (AID 1259385); also: nearly all actives have a fitted effect of over 20% in size
# In short: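 TSHR-HEK293 cells (800/well) plated 18 h, then compounds with Ro20-1724 and TSH at 1.5 ng/mL final, 30 min at room temperature. cAMP quantified by HTRF (cAMP-d2/anti-cAMP-cryptate, 1 h); 15 concentrations in triplicate.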
# [10] = target: Androgen receptor (Homo sapiens) (UniProt P10275); experiment: qHTS assay to identify small molecule agonists of the androgen receptor (AR) signaling pathway in the presence of an antagonist (AID 1259381); also: nearly all actives have a fitted effect of over 15% in size; also: potency is read from the fitted curve at half-maximal effect
# In short: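 MDA-kb2 cells carrying MMTV-luciferase (AR/GR responsive), 3,000 cells/well, co-treated with 3.0 uM nilutamide final. Compounds at 15 concentrations, 16 hr at 37C without CO2. Luciferase luminescence read after 30 min with ONE-Glo.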
# Sequence of Estrogen receptor beta (Homo sapiens) (Q92731 whole entry, looked up, the tested form may be a part): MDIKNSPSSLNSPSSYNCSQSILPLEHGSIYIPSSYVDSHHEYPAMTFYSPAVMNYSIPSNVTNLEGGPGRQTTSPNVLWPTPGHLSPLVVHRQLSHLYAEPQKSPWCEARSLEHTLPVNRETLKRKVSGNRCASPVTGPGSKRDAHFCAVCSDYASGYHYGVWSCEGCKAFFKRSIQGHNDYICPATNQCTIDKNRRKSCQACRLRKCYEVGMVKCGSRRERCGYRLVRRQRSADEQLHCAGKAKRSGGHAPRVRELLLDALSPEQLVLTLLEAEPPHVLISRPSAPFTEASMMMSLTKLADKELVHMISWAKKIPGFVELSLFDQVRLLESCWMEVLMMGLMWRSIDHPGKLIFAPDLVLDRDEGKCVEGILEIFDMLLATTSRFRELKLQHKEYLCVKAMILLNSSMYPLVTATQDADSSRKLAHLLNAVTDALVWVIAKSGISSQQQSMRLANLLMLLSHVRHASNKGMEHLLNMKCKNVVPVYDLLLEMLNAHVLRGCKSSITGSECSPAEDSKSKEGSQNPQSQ
# Sequence of Estrogen receptor (Homo sapiens) (P03372 whole entry, looked up): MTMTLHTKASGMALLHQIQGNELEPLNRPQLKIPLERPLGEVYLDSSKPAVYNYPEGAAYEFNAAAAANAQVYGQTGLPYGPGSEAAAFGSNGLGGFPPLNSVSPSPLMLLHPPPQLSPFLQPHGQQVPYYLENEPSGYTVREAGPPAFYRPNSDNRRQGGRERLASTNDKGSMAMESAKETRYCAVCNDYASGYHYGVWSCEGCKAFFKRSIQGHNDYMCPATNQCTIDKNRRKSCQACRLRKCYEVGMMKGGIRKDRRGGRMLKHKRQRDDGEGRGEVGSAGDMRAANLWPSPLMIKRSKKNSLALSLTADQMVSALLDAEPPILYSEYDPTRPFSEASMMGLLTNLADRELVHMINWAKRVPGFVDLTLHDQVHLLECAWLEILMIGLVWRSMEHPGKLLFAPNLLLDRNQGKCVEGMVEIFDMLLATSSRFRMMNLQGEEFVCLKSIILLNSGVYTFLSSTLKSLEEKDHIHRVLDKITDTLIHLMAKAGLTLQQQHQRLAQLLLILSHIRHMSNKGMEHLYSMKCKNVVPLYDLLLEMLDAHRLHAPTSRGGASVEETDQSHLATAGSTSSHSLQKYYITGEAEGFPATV
# Sequence of Thyrotropin receptor (Homo sapiens) (P16473 whole entry, looked up): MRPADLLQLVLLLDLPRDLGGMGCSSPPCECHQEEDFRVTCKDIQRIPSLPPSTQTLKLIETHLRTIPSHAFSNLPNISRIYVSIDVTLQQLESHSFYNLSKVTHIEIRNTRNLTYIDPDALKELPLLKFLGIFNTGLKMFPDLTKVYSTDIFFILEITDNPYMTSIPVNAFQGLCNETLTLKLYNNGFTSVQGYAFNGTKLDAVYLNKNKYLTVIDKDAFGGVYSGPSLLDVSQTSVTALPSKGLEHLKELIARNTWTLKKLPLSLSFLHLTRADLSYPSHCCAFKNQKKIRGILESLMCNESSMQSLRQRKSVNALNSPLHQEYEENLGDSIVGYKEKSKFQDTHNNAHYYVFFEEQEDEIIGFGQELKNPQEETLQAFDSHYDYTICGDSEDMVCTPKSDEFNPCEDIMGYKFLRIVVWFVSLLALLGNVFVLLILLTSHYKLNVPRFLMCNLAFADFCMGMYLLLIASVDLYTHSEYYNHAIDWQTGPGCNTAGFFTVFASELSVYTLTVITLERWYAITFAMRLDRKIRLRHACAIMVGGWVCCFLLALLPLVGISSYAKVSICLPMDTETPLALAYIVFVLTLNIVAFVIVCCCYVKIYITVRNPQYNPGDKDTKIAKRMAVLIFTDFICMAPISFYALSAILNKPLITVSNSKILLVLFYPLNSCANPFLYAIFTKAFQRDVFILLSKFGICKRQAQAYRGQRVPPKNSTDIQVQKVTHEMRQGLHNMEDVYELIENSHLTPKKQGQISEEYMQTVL
# Sequence of Androgen receptor (Homo sapiens) (P10275 whole entry, looked up): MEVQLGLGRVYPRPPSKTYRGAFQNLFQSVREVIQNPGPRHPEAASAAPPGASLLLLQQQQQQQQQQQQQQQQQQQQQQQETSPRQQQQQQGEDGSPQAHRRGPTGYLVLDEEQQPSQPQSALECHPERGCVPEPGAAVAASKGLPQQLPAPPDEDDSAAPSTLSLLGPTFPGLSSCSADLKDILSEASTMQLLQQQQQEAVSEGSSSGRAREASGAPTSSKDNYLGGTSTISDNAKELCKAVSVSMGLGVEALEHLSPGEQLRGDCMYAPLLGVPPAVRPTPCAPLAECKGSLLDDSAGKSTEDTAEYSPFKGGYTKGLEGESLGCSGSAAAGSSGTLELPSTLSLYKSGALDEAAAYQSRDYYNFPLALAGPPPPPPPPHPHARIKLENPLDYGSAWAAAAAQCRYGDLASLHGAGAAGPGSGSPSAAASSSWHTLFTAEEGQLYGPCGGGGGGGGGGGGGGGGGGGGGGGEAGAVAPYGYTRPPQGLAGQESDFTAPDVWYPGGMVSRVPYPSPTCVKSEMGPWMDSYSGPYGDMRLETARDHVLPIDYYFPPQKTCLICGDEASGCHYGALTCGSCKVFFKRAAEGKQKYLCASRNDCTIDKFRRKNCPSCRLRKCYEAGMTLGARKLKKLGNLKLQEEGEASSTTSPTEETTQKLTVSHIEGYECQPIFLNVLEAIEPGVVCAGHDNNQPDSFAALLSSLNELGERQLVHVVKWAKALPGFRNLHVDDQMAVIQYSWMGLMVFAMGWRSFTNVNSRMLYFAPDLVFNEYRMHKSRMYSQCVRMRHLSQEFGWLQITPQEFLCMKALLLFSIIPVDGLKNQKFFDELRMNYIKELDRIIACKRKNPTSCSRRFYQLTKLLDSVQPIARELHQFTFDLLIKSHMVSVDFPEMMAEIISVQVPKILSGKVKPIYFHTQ
smiles,measurement,setting,value
CCOP(=S)(Oc1ccc([N+](=O)[O-])cc1)c1ccccc1 (centres undefined),Potency,[1],inactive
same,Potency,[2],inactive
same,Potency,[3],inactive
same,Potency,[4],inactive
same,Potency,[5],inactive
same,Potency,[6],inactive
CCOP(=O)(OCC)Oc1ccc([N+](=O)[O-])cc1,Potency,[1],inactive
same,Potency,[2],inactive
same,Potency,[3],inactive
same,Potency,[4],inactive
same,Potency,[7],inactive
same,Potency,[5],inactive
same,outcome,[8],inactive
same,Potency,[9],inactive
O=C(NCc1cccnc1)Nc1ccc([N+](=O)[O-])cc1,Potency,[1],inactive
same,Potency,[2],inactive
same,Potency,[3],inactive
same,Potency,[4],inactive
same,Potency,[5],inactive
same,Potency,[6],inactive
same,outcome,[8],inactive
same,Potency,[9],inactive
O=Cc1ccc2c(c1)OCO2,Potency,[1],inactive
same,Potency,[2],inactive
same,Potency,[3],inactive
same,Potency,[4],inactive
same,Potency,[5],inactive
C=CC(=O)OCC(C)C,Potency,[1],inactive
same,Potency,[2],inactive
same,Potency,[3],inactive
same,Potency,[4],inactive
same,Potency,[7],inactive
same,Potency,[5],inactive
same,Potency,[6],inactive
same,Potency,[9],inactive
CCCN(CC1CC1)c1c([N+](=O)[O-])cc(C(F)(F)F)cc1[N+](=O)[O-],Potency,[1],inactive
same,Potency,[2],inactive
same,Potency,[3],inactive
same,Potency,[4],inactive
same,Potency,[5],inactive
same,Potency,[6],inactive
same,outcome,[8],inactive
O=[N+]([O-])C(Br)(CO)CO,Potency,[1],34.4 µM (active)
same,Potency,[2],inactive
same,Potency,[3],inactive
same,Potency,[4],inactive
same,Potency,[10],inactive
same,Potency,[5],inactive
same,Potency,[6],inactive
same,outcome,[8],inactive
same,Potency,[9],inactive
CCOC(=O)CBr,Potency,[1],inactive
same,Potency,[2],inactive
same,Potency,[3],inactive
same,Potency,[4],inactive
same,Potency,[7],inactive
same,Potency,[5],inactive
same,outcome,[8],inactive
same,Potency,[9],inactive
CO[C@@H]1[C@H](OC(=O)NC(=O)CCl)CC[C@]2(CO2)[C@H]1[C@@]1(C)O[C@@H]1CC=C(C)C,"activity change, negative = inhibition",[1],-6.49% [at 19 µM]
same,activation,[2],-2.62% [at 19 µM]
same,"activity, negative = inhibition",[3],-21.4% [at 19 µM]
same,"activity change, negative = cytotoxicity",[4],-2.66% [at 19 µM]
same,activation,[10],-3.01% [at 19 µM]
same,activation,[6],-0.438% [at 19 µM]
same,cAMP activity change,[8],2.97% [at 18.9 µM]
C[N+](C)(C)CCCl,Potency,[1],inactive
same,Potency,[2],inactive
same,Potency,[3],inactive
same,Potency,[4],inactive
same,Potency,[10],inactive
same,Potency,[5],inactive
same,Potency,[6],inactive
same,outcome,[8],inactive
same,Potency,[9],inactive
C=CCC1([C@H](C)CCC)C(=O)NC(=O)NC1=O,Potency,[1],inactive
same,Potency,[2],inactive
same,Potency,[3],inactive
same,Potency,[4],inactive
same,Potency,[5],inactive
same,Potency,[6],inactive
same,outcome,[8],inactive
same,Potency,[9],inactive
O=C(O)C(F)(F)C(F)(F)C(F)(F)C(F)(F)C(F)(F)C(F)(F)C(F)(F)C(F)(F)C(F)(F)C(F)(F)F,Potency,[1],inactive
same,Potency,[2],inactive
same,Potency,[3],inactive
same,Potency,[4],inactive
same,Potency,[5],inactive
CC/C(=N\OC/C=C/Cl)C1=C(O)CC(C2CCOCC2)CC1=O (centres undefined),Potency,[1],inactive
same,Potency,[2],inactive
same,Potency,[3],inactive
same,Potency,[4],inactive
same,Potency,[7],inactive
same,Potency,[5],inactive
same,outcome,[8],inactive
same,Potency,[9],inactive
C=CC(=O)OCC(C)O (centres undefined),Potency,[1],inactive
same,Potency,[2],inactive
same,Potency,[4],inactive
same,Potency,[7],inactive
same,Potency,[5],inactive
same,Potency,[6],inactive
same,outcome,[8],inactive
same,Potency,[9],inactive
Cl/C=C\C[N+]12CN3CN(CN(C3)C1)C2,Potency,[1],inactive
same,Potency,[2],inactive
same,Potency,[3],inactive
same,Potency,[7],inactive
same,Potency,[10],inactive
same,Potency,[6],inactive
same,outcome,[8],inactive
same,Potency,[9],inactive
Clc1ccc(C2(Cn3cncn3)CC(Br)CO2)c(Cl)c1 (centres undefined),Potency,[1],inactive
same,Potency,[2],inactive
same,Potency,[4],inactive
same,Potency,[7],inactive
same,Potency,[5],inactive
same,Potency,[6],inactive
same,Potency,[9],inactive
S=C=NCc1ccccc1,Potency,[1],inactive
same,Potency,[2],inactive
same,Potency,[3],49.1 µM (active)
same,Potency,[10],inactive
same,Potency,[5],inactive
same,Potency,[9],inactive
C=CC[C@]1(O)CC[C@H]2[C@@H]3CCC4=CC(=O)CCC4=C3C=C[C@@]21C,Potency,[1],13.3 µM (active)
same,Potency,[2],inactive
same,Potency,[4],inactive
same,Potency,[7],inactive
same,Potency,[6],inactive
same,outcome,[8],inactive
C=CCOC(C)=O,Potency,[1],inactive
same,Potency,[2],inactive
same,Potency,[4],inactive
same,Potency,[7],inactive
same,Potency,[10],inactive
same,Potency,[5],inactive
same,Potency,[6],inactive
same,outcome,[8],inactive
same,Potency,[9],inactive
Nc1ccc([N+](=O)[O-])cc1[N+](=O)[O-],Potency,[1],inactive
same,Potency,[2],inactive
same,Potency,[3],inactive
same,Potency,[7],inactive
same,Potency,[10],inactive
same,Potency,[5],inactive
same,Potency,[6],inactive
same,outcome,[8],inactive
same,Potency,[9],inactive
CCCCC(CC)COP(=O)(Oc1ccccc1)Oc1ccccc1 (centres undefined),Potency,[1],inactive
same,Potency,[2],inactive
same,Potency,[4],inactive
same,Potency,[10],inactive
same,Potency,[5],inactive
same,Potency,[6],inactive
same,outcome,[8],inactive
same,Potency,[9],inactive
CCc1ccc(C(=O)NN(C(=O)c2cc(C)cc(C)c2)C(C)(C)C)cc1,Potency,[1],inactive
same,Potency,[2],inactive
same,Potency,[4],inactive
same,Potency,[7],inactive
same,Potency,[5],inactive
same,Potency,[6],inactive
same,outcome,[8],inactive
same,Potency,[9],inactive
CCOc1ccc(C(C)(C)COCc2cccc(Oc3ccccc3)c2)cc1,Potency,[1],inactive
same,Potency,[2],inactive
same,Potency,[3],inactive
same,Potency,[4],inactive
same,Potency,[6],inactive
same,outcome,[8],inactive
same,Potency,[9],inactive
CC1Sc2c(C(=O)O)c(=O)c3cc(F)c(N4CCNCC4)cc3n21 (centres undefined),Potency,[1],inactive
same,Potency,[2],inactive
same,Potency,[4],inactive
same,Potency,[7],inactive
same,Potency,[10],inactive
same,Potency,[5],inactive
same,Potency,[6],inactive
same,outcome,[8],inactive
O=S(=O)(O)C(F)(F)C(F)(F)C(F)(F)C(F)(F)F,Potency,[1],57.8 µM (active)
same,Potency,[2],inactive
same,Potency,[4],inactive
same,Potency,[7],inactive
same,Potency,[5],inactive
same,Potency,[6],0.578 µM (active)
same,outcome,[8],inactive
same,Potency,[9],inactive
CCCCc1c(C)nc(NCC)nc1OS(=O)(=O)N(C)C,Potency,[1],61.1 µM (active)
same,Potency,[2],inactive
same,Potency,[4],inactive
same,Potency,[7],inactive
same,Potency,[5],inactive
same,Potency,[6],inactive
same,outcome,[8],inactive
same,Potency,[9],inactive
C[C@]12CC[C@H]3[C@@H](CCC4=CC(=O)CC[C@@H]43)[C@@H]1CC[C@@H]2OC(=O)CCC1CCCCC1,Potency,[1],inactive
same,Potency,[2],1.19 µM (active)
same,Potency,[4],inactive
same,Potency,[7],inactive
same,Potency,[10],0.0422 µM (active)
same,Potency,[6],1.68 µM (active)
C=CCN1CC[C@]23c4c5ccc(O)c4O[C@H]2C(=O)CC[C@@]3(O)[C@H]1C5,Potency,[1],inactive
same,Potency,[2],inactive
same,Potency,[4],inactive
same,Potency,[7],inactive
same,Potency,[5],inactive
same,Potency,[9],inactive
CN(C)c1ccc(N(C)C)cc1,Potency,[1],inactive
same,Potency,[2],inactive
same,Potency,[4],inactive
same,Potency,[6],inactive
CC[C@H]1C[C@H]2[C@@H]3CCC4=CC(=O)CC[C@@H]4[C@H]3CC[C@]2(C)[C@H]1O,Potency,[1],inactive
same,Potency,[2],inactive
same,Potency,[4],inactive
same,Potency,[7],inactive
same,Potency,[6],inactive
same,outcome,[8],inactive
same,Potency,[9],inactive
